Reference: PubChem BioAssay AID1345082 (National Center for Advancing Translational Sciences (NCATS), 2018)
About 4,000 (4.3%) of roughly 94,000 compounds were called active. Inconclusive results (about 29%) are left out. The call rests on the fitted dose curve; in most records, active means well fitted inhibition curve with a large enough effect; inconclusive means small, poorly fitted or top-dose-only effect; inactive means no such curve, though single readings can be large or run the other way. For the sample, actives were picked, then their nearest neighbours and some compounds at random.

assay: Cytotoxic Profiling in NIH 3T3 Cell Line of Diverse Libraries Using Quantitative High-Throughput Screening; conditions: NIH 3T3 viability, CellTiter-Glo ATP luminescence, 48-72 h; series mostly up to 96.7 µM; activity change, negative = cytotoxicity: at the top concentration; further: nearly all actives have a fitted effect of over 55% in size
How it was run: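 Cells were seeded at 400 per well, treated with pin-transferred compound, and kept 48 or 72 hr at 37 °C before CellTiter-Glo addition and luminescence imaging of cellular ATP.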
On the % scale 0 is the no-effect control and ±100 the full control effect; potency means the concentration at half of the fitted maximal effect.

Row | SMILES | outcome | activity change, negative = cytotoxicity | Potency
1 | CC1=C[C@@H](CNC(C)C)[C@H](C(C)C)C[C@H]1Cc1nnc(-c2ccc(N(C)C)cc2)o1 |  |  | 31.6 µM (active)
2 | COc1cc(CCC(=O)N2C[C@@H](C(N)=O)[C@H](c3n[nH]c(C)n3)C2)on1 |  | -12.8% (inactive) | 
3 | O=C(CN1CCC2(CC1)NC(=O)CC2C(=O)O)NCCc1ccc(F)cc1 (stereo not given) |  | -10.7% (inactive) | 
4 | COCc1cc(=O)n(CC(=O)NCc2ccc(C)cc2)c(N2CCOCC2)n1 |  | 1.74% (inactive) | 
5 | Cc1ccc2c(c1)nc1n2[C@@H](CNC(=O)c2ccccc2)COC1 |  | -7.85% [at 138 µM] (inactive) | 
6 | CCn1nc(C)c(-c2cc(C(=O)N3CCCCCCNC(=O)[C@@H]4CCCC[C@@H]43)no2)c1C |  | -26.8% (inactive) | 
7 | O=C1NC(=NC2CCCCC2)C2(CCCN([S+](=O)([O-])c3ccccc3)C2)N1c1cc(F)cc(F)c1 (stereo not given) |  | -18.3% (inactive) | 
8 | C[C@@H]1CN(C(=O)CNS(=O)(=O)c2cccs2)C[C@@]1(O)C1CC1 |  | 2.19% (inactive) | 
9 | COc1ccccc1C(=O)NCc1ccnc2[nH]ccc12 |  | -20.2% [at 138 µM] (inactive) | 
10 | Cc1noc(-c2ccccc2OC2CCN(C(=O)c3cnccc3C)C2)n1 (stereo not given) |  | -15.5% (inactive) | 
11 | COc1ccc(NC(=O)N2CCCC(Cc3noc(-c4ccccc4)n3)C2)cc1 (stereo not given) |  |  | 35.5 µM (active)
12 | COCc1nc(-c2ccc(OC3CNC3)cc2)no1 |  | -1.51% (inactive) | 
13 | CCCCC(=O)N1CCC(OC2CCN(S(C)(=O)=O)CC2)CC1 |  | -18.1% (inactive) | 
14 | Cc1ccc(NS(=O)(=O)c2ccccc2)c(=O)n1CC(=O)N(C)Cc1ccccc1 |  | -14.6% (inactive) | 
15 | CN(CC1CCOCC1)C(=O)c1ccc(Cl)cc1 |  | -0.189% (inactive) | 
16 | Cc1nc(C(=O)N2CC[C@H](N3CCN(C)CC3)[C@H](CCCO)C2)cs1 |  | -11.8% (inactive) | 
17 | Cc1nn(-c2ccc(C(C)(C)C)cc2)c(C)c1[C@@H]1C=C[C@@H](NC(=O)c2ccco2)C1 |  |  | 35.5 µM (active)
18 | Cc1ccc(Nc2ccnc(N3CCCC3C(=O)N3CCC(Cc4ccccc4)CC3)n2)cc1 (stereo not given) |  |  | 20 µM (active)
19 | COc1ccc(CNC(=O)NCC2Cn3cccc3CN2C)cc1 (stereo not given) |  | 1.33% (inactive) | 
20 | COCCN1C(=O)CS(=O)(=O)C12CCN(C(=O)c1ccc(OC)cc1)CC2 |  | -5.73% (inactive) | 
21 | CCCNc1cc(N2CCC(CCC(=O)Nc3ccc(C)cc3)CC2)ncn1 |  | -17.3% (inactive) | 
22 | Cc1ccc(F)cc1S(=O)(=O)N1CCC(OC2CCN(Cc3ccccc3)CC2)CC1 |  |  | 35.5 µM (active)
23 | Cc1cc(C(=O)NCC(C)C)c2c(C3CCNC3)noc2n1 (stereo not given) |  | 2.92% [at 138 µM] (inactive) | 
24 | COc1ccccc1NC(=O)Cn1c(C)cc2nc3n(c(=O)c21)CCC3 |  | -11.3% (inactive) | 
25 | COCCN1CCC2(CCC1=O)CCN(C(=O)Nc1cc(Cl)ccc1C)CC2 | inactive |  | 

Row | SMILES | outcome | activity change, negative = cytotoxicity | Potency
26 | COCCNc1ncc(C(=O)O)c(C)n1 |  | -8.62% (inactive) | 
27 | Cc1ccc(CN2CCC(C3CCN(S(C)(=O)=O)CC3)C2)nc1 (stereo not given) |  | -8.33% (inactive) | 
28 | O=C(C1CCCCN1Cc1ccc(-c2cccs2)cc1)N1CCOCC1 (stereo not given) |  | 0.343% (inactive) | 
29 | COc1ccc(NC(=O)Cn2ccn3nc(-c4ccc(F)cc4)c(CO)c3c2=O)cc1OC |  | -10% (inactive) | 
30 | COc1ccc(-c2cc(C[C@H]3CNCC[C@H]3CC(=O)NCCN(C)C)no2)cc1 |  | -24.5% [at 174 µM] (inactive) | 
31 | Cn1ncc2c(C(=O)N3CCC(c4ccccc4)CC3)cc(-c3ccc(F)cc3)nc21 |  |  | 39.8 µM (active)
32 | Cc1noc(C)c1[S+](=O)([O-])N1CCCC2(CC(Cc3ccccc3)=NO2)C1 (stereo not given) |  | -15.9% (inactive) | 
33 | COc1ccc(S(=O)(=O)N2C[C@@H](Oc3ccccc3)C[C@@H]2C(=O)N2CCOCC2)cc1 |  | -2.54% (inactive) | 
34 | CCOc1ccccc1CN1CCN(C2CCN(C(C)C)CC2)C(CCO)C1 (stereo not given) |  | -19.7% (inactive) | 
35 | CC(=O)N1CCN(C(=O)C[C@@H]2c3nc(NC(=O)c4cccs4)sc3C[C@@H]3[C@](C)(CO)[C@H](O)CC[C@]32C)CC1 |  | -7.77% (inactive) | 
36 | CCOCCOC1CCN(C(=O)NCc2ccc(F)cc2)CC1 |  | -4.23% (inactive) | 
37 | O=C(Nc1ccc2ncnc(N3CCCCC3)c2c1)c1ccc2c(c1)OCO2 |  | -20.6% (inactive) | 
38 | COc1ccc(C(C)NC(=O)CN2C(=O)C(c3ccccc3)=NC2(C)C)cc1 (stereo not given) |  | -8.44% (inactive) | 
39 | Cc1ccccc1NC(=O)CN1C(=O)NC(c2ccccc2Cl)C2=C1COC2=O (stereo not given) |  | 3.33% (inactive) | 
40 | COc1ccccc1-c1ccc(C(=O)N2CCC(C(=O)NC3CC3)CC2)cc1 |  | -28.9% (inactive) | 
41 | CC(=O)Nc1ccc(C2(C(=O)NCCCN3CCOCC3)CCCCC2)cc1 |  | 0.268% (inactive) | 
42 | O=C(Cc1ccccc1)NC1CCCc2c1[nH]c1c(Cl)cccc21 (stereo not given) |  |  | 35.5 µM (active)
43 | COc1nccnc1NC1CCN(C(=O)NCc2ccccc2)CC1 |  | -21.9% (inactive) | 
44 | COCC1CN(C)CC12CCN(C(=O)C1CCOCC1)CC2 (stereo not given) |  | -0.42% (inactive) | 
45 | CN(Cc1ccccc1)Cc1cn([C@H]2CO[C@H]3[C@@H]2OC[C@@H]3NS(C)(=O)=O)nn1 |  | -3.96% [at 174 µM] (inactive) | 
46 | CC(C)CNC(=O)C1COC2(CCC(C)CC2)N1C(=O)c1cccc(F)c1 (stereo not given) |  | -12% (inactive) | 
47 | O=C1c2c(nc(COc3ccccc3)n2Cc2ccccc2)NCCN1Cc1cccc(Cl)c1 |  |  | 28.2 µM (active)
48 | O=C1NC2(CCCN([S+](=O)([O-])c3ccccc3)C2)COc2ccccc21 (stereo not given) |  |  | 22.4 µM (active)
49 | COCCNC(=O)[C@@H]1CCC[C@@H](NCc2ccc(F)cc2)CN(C)C(=O)C1 |  | -11.3% [at 174 µM] (inactive) | 
50 | O=C1CCN(C(=O)Cc2cccc(F)c2)CCCC(c2nc(-c3cccnc3)no2)CCN1 (stereo not given) |  | -20% (inactive) | 
